# Inconclusive results are not listed. Calls of active or inactive are those of the source.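 How the source made its calls, unless noted: active means GFP response below 50% of the DMSO control; inconclusive means fewer than 70 events counted for a yeast strain; inactive means the rest.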
# Experiments:
# [1] = yeast TOR pathway RPL19A-GFP modulators, primary screen, cell-based, S. cerevisiae, multiplex flow cytometry (AID 1862; in the data active means percent of DMSO control GFP below about 86%;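 further: lower values mimic rapamycin by blocking the RPL19A rise seen in DMSO cells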); details: S. cerevisiae RPL19A-GFP strain, flow cytometry fluorescence, 3 h; at 10 µM; stronger effect = lower value
# [2] = modulators of MEP2-GFP levels in yeast, primary screen, S. cerevisiae, multiplex flow cytometry (AID 1867;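 active means GFP response, as percent of the DMSO control, above the screen-wide mean plus 3 SD, about 139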;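 further: median GFP channel fluorescence of barcode-gated MEP2-GFP cells measured by flow cytometry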); details: S. cerevisiae MEP2-GFP strain, 3 h, at 10 µM, stronger effect = higher value, 100% means same as DMSO wells
# [3] = modulators of CIT2-GFP expression in yeast, primary screen, S. cerevisiae, GFP fusion, multiplex flow cytometry (AID 1870;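 active means percent response above a set limit, the screen-wide mean plus 3 SD, cut at about 130% in these data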;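 further: barcoded CIT2-GFP strain pooled with four other GFP strains with rapamycin as positive control; median GFP fluorescence per well over plate mean of DMSO wells so 100% = DMSO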); details: 3 h, at 10 µM, stronger effect = higher value
# [4] = modulators of LAP4-GFP expression in yeast, primary screen, S. cerevisiae, multiplex flow cytometry (AID 1873;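 active means GFP signal, as percent of the solvent control, above the screen mean plus 3 SD, about 149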); details: 3 h, at 10 µM, stronger effect = higher value
# [5] = modulators of AGP1-GFP expression in yeast TOR pathway, primary screen, cell-based, multiplex flow cytometry, S. cerevisiae (AID 1887;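 active means GFP signal above the screen-wide mean plus 3 SD, that is over about 124.5% of the solvent control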;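 further: AGP1-GFP fusion strain of S. cerevisiae within a five-strain barcoded multiplex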); details: 3 h, at 10 µM, stronger effect = higher value
# [6] = RPL19A-GFP modulators, yeast TOR pathway, confirmation, cell-based, S. cerevisiae, flow cytometry, cherry picks, mother/daughter gates (AID 2270); details: S. cerevisiae RPL19A-GFP strain, 3 h, at 10 µM, stronger effect = lower value, 100 = same GFP as DMSO wells
# [7] = LAP4-GFP expression modulators in yeast, confirmation, cell-based, cherry picks, flow cytometry, mother/daughter gates (AID 2271;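 active means GFP response above 150% of the DMSO control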;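 further: ratio of sample to DMSO plate mean so 100% equals DMSO level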); details: S. cerevisiae LAP4-GFP strain, 3 h, at 10 µM, stronger effect = higher value, 100 means same as DMSO control
# [8] = modulators of MEP2-GFP levels in yeast, confirmation, S. cerevisiae, flow cytometry GFP, cherry picks (AID 2272;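 active means GFP response above 150% of the DMSO control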;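 further: ratio of well signal to plate DMSO mean so 100% equals DMSO level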); details: S. cerevisiae MEP2-GFP strain, 3 h, at 10 µM, stronger effect = higher value
# [9] = modulators of CIT2-GFP expression in yeast, confirmation, S. cerevisiae, GFP fusion, cherry picks, mother/daughter gates (AID 2274;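 active means GFP response above 150% of the DMSO level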); details: S. cerevisiae CIT2-GFP strain, flow cytometry, 3 h, at 10 µM, stronger effect = higher value
# [10] = inhibitors of CD8+ T cell-vesicle binding, pilot screen, LFA-1/ICAM-1 modulator project, MLPCN validation set, flow cytometry (AID 2523;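 active means response below a set limit, under 55% cells CD8-positive and vesicle-bound, and CD8 cells' 90th-percentile brightness under 279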;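 on vesicle binding response: mean PE anti-B7-1 fluorescence of CD8+ cells relative to row control; 100% = QL9-loaded vesicles with DMSO vehicle in the same plate row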); details: 2C mouse CD8+ T cells, at 7 µM, stronger effect = lower value; double positive events: measured here: CD8+/vesicle+ event percentage
# [11] = biological target: Integrin beta-1 (Homo sapiens) + Integrin alpha-4 (Homo sapiens) (UniProt P13612+P05556); test: inhibition of HUTS-21 binding to VLA-4, pilot screen, VLA-4 allosteric modulator project, U937 cells, HUTS-21 mAb, flow cytometry, validation set (AID 2674;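 active means inhibition above 50%, about 3 SD of the validation set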;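 further: antibody binding induced by the VLA-4 ligand LDV present at three times its Kd; 0% = LDV ligand with antibody and no compound and 100% = antibody without LDV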); details: HUTS-21 LIBS mAb binding, at 6.7 µM, stronger effect = higher value, binding induced by LDV ligand
# Sequence of Integrin beta-1 (Homo sapiens) + Integrin alpha-4 (Homo sapiens) (P05556 whole entry, looked up): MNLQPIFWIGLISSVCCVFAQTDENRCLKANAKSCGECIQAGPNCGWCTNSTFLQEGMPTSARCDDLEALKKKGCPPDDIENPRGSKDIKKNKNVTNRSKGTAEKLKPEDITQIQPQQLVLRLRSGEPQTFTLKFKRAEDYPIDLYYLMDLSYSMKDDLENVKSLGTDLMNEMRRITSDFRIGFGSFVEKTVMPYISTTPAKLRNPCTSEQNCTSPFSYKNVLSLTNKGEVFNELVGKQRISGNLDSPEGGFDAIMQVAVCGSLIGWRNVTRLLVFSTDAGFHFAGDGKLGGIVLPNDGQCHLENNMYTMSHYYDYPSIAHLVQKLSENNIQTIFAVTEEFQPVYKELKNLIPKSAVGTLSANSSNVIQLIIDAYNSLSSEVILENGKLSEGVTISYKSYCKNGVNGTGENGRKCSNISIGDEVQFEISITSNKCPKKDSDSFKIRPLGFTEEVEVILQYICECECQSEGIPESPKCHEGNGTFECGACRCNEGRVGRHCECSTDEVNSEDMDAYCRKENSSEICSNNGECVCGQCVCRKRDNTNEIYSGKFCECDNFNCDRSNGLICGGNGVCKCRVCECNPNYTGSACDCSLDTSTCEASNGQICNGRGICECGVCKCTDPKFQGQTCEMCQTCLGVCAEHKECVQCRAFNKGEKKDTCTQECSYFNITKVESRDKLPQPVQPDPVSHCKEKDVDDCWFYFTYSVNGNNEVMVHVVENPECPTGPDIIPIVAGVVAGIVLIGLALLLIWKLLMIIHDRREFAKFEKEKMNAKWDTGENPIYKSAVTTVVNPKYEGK
# Sequence of Integrin beta-1 (Homo sapiens) + Integrin alpha-4 (Homo sapiens) (P13612 whole entry, looked up): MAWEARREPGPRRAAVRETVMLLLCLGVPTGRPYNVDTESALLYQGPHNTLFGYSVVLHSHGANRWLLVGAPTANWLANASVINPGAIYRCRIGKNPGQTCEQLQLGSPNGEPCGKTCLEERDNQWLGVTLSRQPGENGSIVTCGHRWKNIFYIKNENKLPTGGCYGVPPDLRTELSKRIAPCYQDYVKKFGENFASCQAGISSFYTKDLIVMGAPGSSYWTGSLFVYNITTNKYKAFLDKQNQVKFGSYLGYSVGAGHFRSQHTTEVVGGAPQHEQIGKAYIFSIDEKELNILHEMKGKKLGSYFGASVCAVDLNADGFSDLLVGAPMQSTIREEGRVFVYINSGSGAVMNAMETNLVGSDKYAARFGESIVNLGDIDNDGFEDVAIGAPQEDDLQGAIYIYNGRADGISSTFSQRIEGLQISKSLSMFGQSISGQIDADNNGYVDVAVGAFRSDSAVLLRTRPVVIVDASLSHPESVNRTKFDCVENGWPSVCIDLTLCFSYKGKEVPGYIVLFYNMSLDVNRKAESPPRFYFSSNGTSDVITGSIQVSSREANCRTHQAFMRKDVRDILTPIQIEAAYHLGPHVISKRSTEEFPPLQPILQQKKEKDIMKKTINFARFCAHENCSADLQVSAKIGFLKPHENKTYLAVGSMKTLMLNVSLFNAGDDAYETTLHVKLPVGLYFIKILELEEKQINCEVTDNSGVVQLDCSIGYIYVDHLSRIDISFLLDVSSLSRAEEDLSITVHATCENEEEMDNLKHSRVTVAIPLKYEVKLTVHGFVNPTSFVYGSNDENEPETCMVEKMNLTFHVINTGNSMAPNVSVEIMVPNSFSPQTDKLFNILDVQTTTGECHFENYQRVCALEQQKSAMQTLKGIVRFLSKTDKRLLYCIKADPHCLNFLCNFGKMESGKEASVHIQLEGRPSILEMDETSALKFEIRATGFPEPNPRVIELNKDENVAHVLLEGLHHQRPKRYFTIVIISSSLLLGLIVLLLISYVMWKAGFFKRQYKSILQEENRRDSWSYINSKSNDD
# [12] = superoxide lowering in aged yeast cells, pilot screen, validation compound set (AID 2706;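 active means superoxide response below 65% of plate, a cut near 3 SD across the whole screen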;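 further: yeast exposed to compound for one week at 30 degrees C before staining; 100% = mean of all compound wells on the same plate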); details: S. cerevisiae aging, superoxide DHE fluorescence; at 10 µM; stronger effect = lower value
# [13] = biological target: Beta-adrenergic receptor kinase 1 (Homo sapiens) (UniProt P25098); test: GRK2 binders displacing RNA aptamer, biochemical, validation, human GRK2, bead flow cytometry (AID 488806;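 active means aptamer binding inhibition above 30%, about 3 SD of noise from non-fluorescent compounds; inactive means inhibition at or below 30%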); details: bead-bound GRK2, FAM-aptamer displacement, at 10 µM, stronger effect = higher value
# Sequence of Beta-adrenergic receptor kinase 1 (Homo sapiens) (P25098 whole entry, looked up): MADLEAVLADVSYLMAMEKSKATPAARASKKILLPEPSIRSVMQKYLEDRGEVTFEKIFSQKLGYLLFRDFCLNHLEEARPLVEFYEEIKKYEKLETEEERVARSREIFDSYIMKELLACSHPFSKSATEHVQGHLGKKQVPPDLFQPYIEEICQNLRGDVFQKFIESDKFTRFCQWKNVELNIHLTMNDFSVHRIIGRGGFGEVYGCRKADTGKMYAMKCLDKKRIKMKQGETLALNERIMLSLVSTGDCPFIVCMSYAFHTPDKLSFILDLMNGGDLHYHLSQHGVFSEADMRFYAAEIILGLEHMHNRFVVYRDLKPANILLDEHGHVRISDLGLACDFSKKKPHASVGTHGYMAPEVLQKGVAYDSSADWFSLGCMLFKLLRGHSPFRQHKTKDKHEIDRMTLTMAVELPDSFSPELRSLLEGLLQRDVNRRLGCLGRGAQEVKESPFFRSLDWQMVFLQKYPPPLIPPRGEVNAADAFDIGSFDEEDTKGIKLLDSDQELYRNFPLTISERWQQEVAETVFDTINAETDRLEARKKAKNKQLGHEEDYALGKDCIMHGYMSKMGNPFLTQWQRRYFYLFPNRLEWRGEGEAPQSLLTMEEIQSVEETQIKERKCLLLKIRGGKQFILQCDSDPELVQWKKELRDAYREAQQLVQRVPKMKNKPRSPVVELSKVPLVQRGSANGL
# [14] = biological target: Beta-2 adrenergic receptor (Homo sapiens) (UniProt P07550); test: beta2AR agonists driving receptor internalization, pilot screen, cell-based, FAP fluorogen, flow cytometry, validation set (AID 504459;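 active means percent response above 42, roughly 3 SD of non-fluorescent test compounds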;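 further: agonist-driven loss of surface beta2AR via internalization measured by FAP dye flow cytometry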); details: Am2.2-beta2AR cells, FAP surface receptor flow cytometry; at 10 µM; stronger effect = higher value
# Sequence of Beta-2 adrenergic receptor (Homo sapiens) (P07550 whole entry, looked up): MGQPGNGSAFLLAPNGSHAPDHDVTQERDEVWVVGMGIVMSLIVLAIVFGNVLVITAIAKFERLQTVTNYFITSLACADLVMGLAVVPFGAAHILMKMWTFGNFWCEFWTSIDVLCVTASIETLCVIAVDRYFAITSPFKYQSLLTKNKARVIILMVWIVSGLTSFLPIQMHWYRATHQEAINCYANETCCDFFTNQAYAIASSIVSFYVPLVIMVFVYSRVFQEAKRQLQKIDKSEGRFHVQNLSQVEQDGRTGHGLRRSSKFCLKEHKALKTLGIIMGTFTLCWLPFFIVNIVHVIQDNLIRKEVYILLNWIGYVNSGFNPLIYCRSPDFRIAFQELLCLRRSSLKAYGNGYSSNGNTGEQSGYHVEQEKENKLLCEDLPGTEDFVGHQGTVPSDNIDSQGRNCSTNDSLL
# [15] = biological target: AP-2 complex subunit beta (Homo sapiens) (UniProt P63010); test: inhibitors of arrestin peptide binding to AP2, pilot screen, biochemical, validation set, GST-AP2 beads, flow cytometry (AID 504541;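 active means inhibition above 54%, about 3 SD of non-fluorescent compounds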;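 further: AP2 carries R879A mutation and is captured from E. coli lysate; bead-bound FITC arrestin peptide fluorescence measuring arrestin peptide binding to AP2; 0% = DMSO wells and 100% = excess unlabeled arrestin peptide control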); details: FITC arrestin peptide, at 10 µM, stronger effect = higher value, AP2 beta2 appendage fragment, R879A mutant
# Sequence of AP-2 complex subunit beta (Homo sapiens) (P63010 whole entry, looked up, the tested form may be a part, one chain of several): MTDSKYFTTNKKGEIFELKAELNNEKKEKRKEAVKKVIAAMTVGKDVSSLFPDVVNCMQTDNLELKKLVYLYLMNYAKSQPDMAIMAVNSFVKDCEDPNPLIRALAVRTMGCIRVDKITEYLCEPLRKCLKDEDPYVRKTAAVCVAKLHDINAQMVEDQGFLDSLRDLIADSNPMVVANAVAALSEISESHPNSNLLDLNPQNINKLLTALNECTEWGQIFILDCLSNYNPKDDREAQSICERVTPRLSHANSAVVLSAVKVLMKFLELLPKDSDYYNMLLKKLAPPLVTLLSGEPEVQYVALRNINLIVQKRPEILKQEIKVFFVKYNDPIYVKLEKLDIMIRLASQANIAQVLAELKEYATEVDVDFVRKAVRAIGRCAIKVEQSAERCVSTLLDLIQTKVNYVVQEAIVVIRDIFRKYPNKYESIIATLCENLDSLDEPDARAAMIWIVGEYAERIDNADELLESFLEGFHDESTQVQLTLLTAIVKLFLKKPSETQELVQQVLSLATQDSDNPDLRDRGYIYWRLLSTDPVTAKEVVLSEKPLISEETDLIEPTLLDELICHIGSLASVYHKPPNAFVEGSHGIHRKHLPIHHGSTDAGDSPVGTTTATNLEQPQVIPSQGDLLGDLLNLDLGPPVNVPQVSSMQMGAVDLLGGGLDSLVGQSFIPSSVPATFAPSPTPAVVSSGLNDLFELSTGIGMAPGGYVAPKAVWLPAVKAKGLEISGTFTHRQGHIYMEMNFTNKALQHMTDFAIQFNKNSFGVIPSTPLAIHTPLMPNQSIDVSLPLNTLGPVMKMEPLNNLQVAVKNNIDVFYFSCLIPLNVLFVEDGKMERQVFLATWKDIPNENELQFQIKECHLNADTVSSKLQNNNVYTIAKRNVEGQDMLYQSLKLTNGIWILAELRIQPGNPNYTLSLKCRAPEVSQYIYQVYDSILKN
# [16] = yeast V-ATPase proton transport modulators, S. cerevisiae, pHLuorin, HTS validation (AID 504600; in the data active means response above about 15%;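 further: plate controls were DMSO for no effect and reference compound for full effect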); details: S. cerevisiae pHLuorin cytosolic pH, at 10 µM, stronger effect = higher value
# [17] = tested on: anti-desmoglein-3 scFv antibody binding to human DSG3; test: inhibitors of anti-DSG3 scFv binding to DSG3, pilot screen, biochemical, validation compound set, bead-based, flow cytometry (AID 588368;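 active means binding below the plate cutoff, the plate median minus 3 SD, with a reading above zero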;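 further: signal is the median channel fluorescence of bead-bound GFP antibody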); details: Protein G beads, DSG3-Fc, scFv-GFP binding, at 10 µM, stronger effect = lower value
# [18] = inhibitors of fungal efflux pumps CDR1, CDR2, MDR1, pilot screen, validation compound set, multiplex, phenotypic (AID 588506;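 active means efflux inhibition above 0.42, the validation set average plus 4 SD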;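 further: Nile Red retained in cells so higher fluorescence means more efflux inhibition; 0 = negative control wells and 1 = enniatin B 25 µM full block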); details: S. cerevisiae pump-expressing triplex, Nile Red efflux flow cytometry; at 10 µM; stronger effect = higher value; the pumps come from Candida albicans
# [19] = biological target: ATP-binding cassette sub-family B member 6 (Homo sapiens) (UniProt Q9NP58); test: ABCB6 transporter inhibitors, pilot screen, K562-ABCB6 cells, flow cytometry, validation set (AID 588550;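 active means inhibition above the screen-wide mean plus 3 SD, about 51%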;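 further: 0% = DMSO wells and 100% = benzethonium chloride 70 µM positive control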); details: K562-ABCB6 porphyrin accumulation, 1 h, at 10 µM, stronger effect = higher value
# Sequence of ATP-binding cassette sub-family B member 6 (Homo sapiens) (Q9NP58 whole entry, looked up): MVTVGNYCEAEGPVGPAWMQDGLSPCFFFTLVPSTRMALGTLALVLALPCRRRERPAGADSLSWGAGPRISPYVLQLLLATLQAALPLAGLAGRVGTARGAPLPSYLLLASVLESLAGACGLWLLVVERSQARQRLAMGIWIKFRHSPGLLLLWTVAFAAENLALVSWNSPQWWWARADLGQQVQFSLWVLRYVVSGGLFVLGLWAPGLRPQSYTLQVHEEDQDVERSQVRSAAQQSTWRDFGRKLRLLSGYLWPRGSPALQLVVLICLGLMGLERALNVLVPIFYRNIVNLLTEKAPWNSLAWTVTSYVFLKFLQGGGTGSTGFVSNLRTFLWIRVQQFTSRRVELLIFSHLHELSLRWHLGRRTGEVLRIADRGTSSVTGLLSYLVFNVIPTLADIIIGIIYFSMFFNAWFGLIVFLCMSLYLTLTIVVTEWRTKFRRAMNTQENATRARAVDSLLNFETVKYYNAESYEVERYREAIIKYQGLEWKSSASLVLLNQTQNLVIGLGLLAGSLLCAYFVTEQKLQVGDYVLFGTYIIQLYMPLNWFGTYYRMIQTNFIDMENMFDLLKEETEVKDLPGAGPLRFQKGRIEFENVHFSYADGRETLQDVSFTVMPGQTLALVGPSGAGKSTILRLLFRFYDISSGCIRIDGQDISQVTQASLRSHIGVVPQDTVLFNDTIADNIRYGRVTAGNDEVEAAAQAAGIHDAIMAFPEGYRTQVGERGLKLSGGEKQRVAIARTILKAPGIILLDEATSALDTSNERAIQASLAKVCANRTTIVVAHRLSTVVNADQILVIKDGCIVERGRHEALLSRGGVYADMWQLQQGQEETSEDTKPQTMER
# [20] = promoters of myeloid differentiation in arrested cells, primary screen, cell-based, GFP/MAC1 double positive, flow cytometry, validation set (AID 588685;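 active means differentiation response of at least 50%, scaled between solvent and reference control, from cells with both markers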;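 further: compound exposure lasts four days before antibody staining and flow analysis; 0% = DMSO wells and 100% = 5 µM fulvestrant positive control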); details: ER-HoxA9 marrow cells, stronger effect = higher value, normalized: vehicle 0, fulvestrant 100
# [21] = measured here: daughter cell gate
# [22] = measured here: mother cell gate
# [23] = measured here: daughter cell gate response
# [24] = measured here: mother cell gate response
compound,measurement,setting,value
CCCCCCCC(=O)OCC(=O)[C@@]1(O)CC[C@H]2[C@@H]3CCC4=CC(=O)CC[C@]4(C)[C@H]3[C@@H](O)C[C@@]21C,percent of DMSO control GFP,[1],102% (inactive)
same,GFP response vs DMSO,[2],107% (inactive)
same,percent response of DMSO control,[3],98.9% (inactive)
same,GFP response vs DMSO,[4],96.6% (inactive)
same,"GFP response, % of DMSO",[5],98.3% (inactive)
same,GFP response vs DMSO,[6],96.5% (inactive)
same,GFP response vs DMSO,[6]; [21],95.9%
same,GFP response vs DMSO,[6]; [22],96.9%
same,GFP response relative to DMSO,[7],94.1% (inactive)
same,GFP response relative to DMSO,[7]; [23],92.9%
same,GFP response relative to DMSO,[7]; [24],96.4%
same,GFP response vs DMSO,[8],103% (inactive)
same,"GFP response, % of DMSO",[9],93.1% (inactive)
same,"GFP response, % of DMSO",[9]; [21],94%
same,"GFP response, % of DMSO",[9]; [22],92.6%
same,double positive events,[10],58.8%
same,vesicle binding response,[10],182% (inactive)
same,inhibition,[11],11% (inactive)
same,superoxide response (% of plate),[12],108% (inactive)
same,aptamer binding inhibition,[13],4% (inactive)
same,response,[14],0.19% (inactive)
same,inhibition,[15],-9.35% (inactive)
same,response,[16],10.5% (inactive)
same,binding (% of control),[17],97.1% (inactive)
same,efflux inhibition (fraction of control),[18],0.74 (active)
same,inhibition,[19],14% (inactive)
same,differentiation response,[20],5.13% (inactive)
COc1ccc(C2=CC(=O)C=CC2=O)cc1,percent of DMSO control GFP,[1],84.7% (active)
same,GFP response vs DMSO,[2],105% (inactive)
same,percent response of DMSO control,[3],68.5% (inactive)
same,GFP response vs DMSO,[4],144% (inactive)
same,"GFP response, % of DMSO",[5],91.9% (inactive)
same,GFP response vs DMSO,[6],109% (inactive)
same,GFP response vs DMSO,[6]; [21],114%
same,GFP response vs DMSO,[6]; [22],104%
same,GFP response relative to DMSO,[7],119% (inactive)
same,GFP response relative to DMSO,[7]; [23],120%
same,GFP response relative to DMSO,[7]; [24],122%
same,GFP response vs DMSO,[8],117% (inactive)
same,"GFP response, % of DMSO",[9],108% (inactive)
same,"GFP response, % of DMSO",[9]; [21],111%
same,"GFP response, % of DMSO",[9]; [22],103%
same,double positive events,[10],64.5%
same,vesicle binding response,[10],146% (inactive)
same,inhibition,[11],4.84% (inactive)
same,superoxide response (% of plate),[12],80.4% (inactive)
same,aptamer binding inhibition,[13],1% (inactive)
same,response,[14],64.2% (active)
same,inhibition,[15],64.5% (active)
same,response,[16],62.2% (active)
same,binding (% of control),[17],88.8% (inactive)
same,efflux inhibition (fraction of control),[18],-0.04 (inactive)
same,inhibition,[19],-2% (inactive)
same,differentiation response,[20],-0.06% (inactive)
O=c1cnn([C@@H]2O[C@H](CO)[C@@H](O)[C@H]2O)c(=O)[nH]1,percent of DMSO control GFP,[1],84.9% (active)
same,GFP response vs DMSO,[2],88.8% (inactive)
same,percent response of DMSO control,[3],80.8% (inactive)
same,GFP response vs DMSO,[4],129% (inactive)
same,"GFP response, % of DMSO",[5],98% (inactive)
same,GFP response vs DMSO,[6],80.6% (inactive)
same,GFP response vs DMSO,[6]; [21],81%
same,GFP response vs DMSO,[6]; [22],81.6%
same,GFP response relative to DMSO,[7],109% (inactive)
same,GFP response relative to DMSO,[7]; [23],104%
same,GFP response relative to DMSO,[7]; [24],109%
same,GFP response vs DMSO,[8],93.3% (inactive)
same,"GFP response, % of DMSO",[9],77.7% (inactive)
same,"GFP response, % of DMSO",[9]; [21],77.9%
same,"GFP response, % of DMSO",[9]; [22],74.6%
same,double positive events,[10],62.2%
same,vesicle binding response,[10],127% (inactive)
same,inhibition,[11],13.4% (inactive)
same,superoxide response (% of plate),[12],124% (inactive)
same,aptamer binding inhibition,[13],1% (inactive)
same,response,[14],-10.1% (inactive)
same,inhibition,[15],-3.47% (inactive)
same,response,[16],-1.24% (inactive)
same,binding (% of control),[17],107% (inactive)
same,efflux inhibition (fraction of control),[18],-0.04 (inactive)
same,inhibition,[19],0% (inactive)
same,differentiation response,[20],1.91% (inactive)
Cc1ccc(OCCCCn2ccnc2C)c(C)c1,percent of DMSO control GFP,[1],97.3% (inactive)
same,GFP response vs DMSO,[2],99.6% (inactive)
same,percent response of DMSO control,[3],95.7% (inactive)
same,GFP response vs DMSO,[4],103% (inactive)
same,"GFP response, % of DMSO",[5],110% (inactive)
same,GFP response vs DMSO,[6],99.6% (inactive)
same,GFP response vs DMSO,[6]; [21],99.4%
same,GFP response vs DMSO,[6]; [22],101%
same,GFP response relative to DMSO,[7],99.8% (inactive)
same,GFP response relative to DMSO,[7]; [23],99.7%
same,GFP response relative to DMSO,[7]; [24],100%
same,GFP response vs DMSO,[8],112% (inactive)
same,"GFP response, % of DMSO",[9],98.4% (inactive)
same,"GFP response, % of DMSO",[9]; [21],100%
same,"GFP response, % of DMSO",[9]; [22],97.7%
same,double positive events,[10],59.6%
same,vesicle binding response,[10],179% (inactive)
same,inhibition,[11],30.4% (inactive)
same,superoxide response (% of plate),[12],98.5% (inactive)
same,aptamer binding inhibition,[13],3% (inactive)
same,response,[14],-16% (inactive)
same,inhibition,[15],-1.94% (inactive)
same,response,[16],3.03% (inactive)
same,binding (% of control),[17],106% (inactive)
same,efflux inhibition (fraction of control),[18],-0.13 (inactive)
same,inhibition,[19],10% (inactive)
same,differentiation response,[20],5.85% (inactive)

# Source: PubChem BioAssay
